High-throughput results from PubChem BioAssay.
PHOSPHO1 inh = blocks human PHOSPHO1 phosphatase activity; inhibition, % at 13.3 µM; recombinant PHOSPHO1, absorbance phosphatase assay; actives 1.1% (n = 290,000); AID 1565; Q8TCT1; in the data active means inhibition above about 60%
PfG6PD inh = PfG6PD (Plasmodium falciparum) enzyme inhibition; PfGluPho enzyme, NADPH resazurin-diaphorase fluorescence; inhibition, % at 20 µM; actives 0.78% (n = 350,000); AID 504690;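 active means inhibition reaching at least a set limit at 20 µM in the primary screen, cut at about 59% in these data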
ALR H2O2 inh = inhibitors of human sulfhydryl oxidase ALR; P55789; purified ALR, DTT oxidation, H2O2 HRP-luminol luminescence; inhibition, % (test concentration not listed); actives 3.8% (n = 290,000); AID 485317;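 active means mean replicate inhibition above about 79%, with every replicate also reaching it, limit read from the data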
Target sequence (P55789 whole entry, looked up): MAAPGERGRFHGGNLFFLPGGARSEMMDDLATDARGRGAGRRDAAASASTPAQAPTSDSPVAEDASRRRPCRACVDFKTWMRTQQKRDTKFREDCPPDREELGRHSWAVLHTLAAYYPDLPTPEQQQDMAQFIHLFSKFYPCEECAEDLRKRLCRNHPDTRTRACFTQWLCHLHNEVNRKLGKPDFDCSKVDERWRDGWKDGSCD
M18AAP inhibitor = PfM18AAP enzyme inhibition | AID 1822 | inhibition, % at 7.35 µM | recombinant PfM18AAP, H-Glu-NHMec fluorogenic cleavage | actives 1.2% (n = 290,000);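 active means inhibition above the campaign mean inhibition over all tested compounds plus 3 SD, cut at about 28% in these data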
H9c2 protect = myocardial damage modulation in H9c2 cells | protection from H2O2 cell death, % at 20 µM | actives 0.63% (n = 360,000) | H9c2 cardiomyocytes, H2O2 injury protection, ATPLite, 2 h | AID 588492;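 active means compounds giving at least 50% protection of heart cells from peroxide-induced death in the single-dose screen, raw or plate-pattern-corrected value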
Hits are given with their value; i = inactive; nt = no result shown. Most compounds without a hit are left out; they make up all but 5.6% or so of the library.

SMILES	PHOSPHO1 inh	PfG6PD inh	ALR H2O2 inh	M18AAP inhibitor	H9c2 protect
COc1cc(C2Nc3ccccc3NC3=C2C(=O)CC(C)(C)C3)cc(OC)c1OC(C)=O (stereo unspecified)	i	i	i	i	i
CC(C)(C)c1nnc2sc(SCC(=O)N3CCCc4ccccc43)nn2c1=O	i	i	99.1	i	i
CCOc1ccc(C(=O)Nc2ncn[nH]2)cc1	i	i	i	i	i
COC(=O)c1c(NC(=O)C2CC=CCC2C(=O)O)sc(C)c1C (stereo unspecified)	i	i	i	i	i
COc1nccnc1NS(=O)(=O)c1ccc(NC(=S)NC(=O)/C=C/c2ccccc2)cc1	i	i	i	i	i
COc1ccc(Oc2ccc(/C=C/C(=O)c3ccc(O)cc3)cc2[N+](=O)[O-])cc1	i	i	96	i	i
O=C(COc1ccc2ccc(=O)oc2c1)c1ccccc1	i	i	i	i	i
O=C(CNc1ccc2ccccc2c1)N/N=C/c1ccc([N+](=O)[O-])o1	i	i	i	i	i
Cn1c(=O)[nH]c(=O)c2c1nc(Br)n2C/C=N/Nc1ccccc1	i	i	100.3	i	i
CC(=Nc1ccccc1O)c1sc2ccccc2c1O	i	i	92	i	i
COC1=C(NCc2ccc3c(c2)OCO3)C(=O)C(OC)=C(NCc2ccc3c(c2)OCO3)C1=O	nt	i	nt	nt	i
Cc1cccc(C2c3[nH]c4ccccc4c3CCN2C(=O)c2cc(C(C)C)nc(N)n2)n1 (stereo unspecified)	68	i	nt	i	i
CCOc1ccc2c(c1)c(N=NC(N)=S)c(O)n2C	i	i	i	i	i
Cc1ccc(/C=N/NC(=S)N2CCOCC2)cc1	61.7	i	i	40.2	i
Cc1cc(=O)n2nc(N3CCC(C(=O)NCc4ccc(Cl)cc4)CC3)sc2n1	i	i	i	i	i
CN(C)/C=C1\N=C(c2cccs2)OC1=O	i	i	93	i	i
Cc1ccc2c3c([nH]c2c1)C(=O)CC(C)(C)S3	i	i	98	i	i
COc1cccc(CNC(=O)Nc2cccs2)c1	i	i	99.3	i	i
O=C(CNC(=O)OCc1ccccc1)OC(c1ccccc1)c1ccccc1	nt	i	nt	nt	i
CN1C(=O)CC(Nc2cccc3cccc(N)c23)C1=O (stereo unspecified)	i	64	i	i	i
Cc1nc2nc(-c3cccs3)[nH]c2cc1Br	nt	i	i	nt	i
COc1ccc(-c2nc(CS(=O)CC(=O)NC3CCCC3)c(C)o2)cc1OC (stereo unspecified)	i	i	99	i	i
O=C(NCc1n[nH]c(=S)n1-c1ccc(Br)cc1)c1ccc(S(=O)(=O)N2CCCCC2)cc1	i	i	i	i	i
CSc1nc(O)c(C(c2ccc(F)cc2)c2c(O)nc(SC)[nH]c2=O)c(=O)[nH]1	nt	i	i	nt	i
CC1(C(=O)NS(=O)(=O)c2cccc(Cl)c2)CCN1C(=O)Cc1ccc(-c2ccccc2)cc1 (stereo unspecified)	nt	nt	nt	nt	i
SMILES	PHOSPHO1 inh	PfG6PD inh	ALR H2O2 inh	M18AAP inhibitor	H9c2 protect
CCN(Cc1nc2ccccc2n1C)c1ccccc1	i	i	99	i	i
COc1cccc(-c2noc(CCCC(=O)NC3CCCC3)n2)c1	i	i	i	i	i
CCn1c(-c2ccccn2)nc2cc(S(=O)(=O)N(C)C)ccc21	i	i	99	i	i
CCc1ccc(NC2=CC(=O)C(=O)c3ccccc32)cc1	nt	i	nt	nt	i
Cc1cc(N2CCOCC2)nc2ccc(NC(=S)NCc3ccc4c(c3)OCO4)cc12	i	i	99	i	i
CCOc1cc(/C=N\n2nnnc2N)ccc1O	i	i	98.9	i	i
Cc1ccccc1SCC(=O)OCC(=O)NCCNC(=O)COC(=O)CSc1ccccc1C	nt	i	nt	nt	i
Cc1ccc(CS(=O)Cc2ccc(C(=O)NCc3ccccc3Cl)o2)cc1 (stereo unspecified)	i	i	i	i	i
COC(=O)c1cc(NCc2c(F)cccc2Cl)ccc1N1CCOCC1	i	i	99	i	i
CN=c1scc(C)n1/N=C/c1ccc(O)cc1	i	i	99	i	i
CN=c1scc(-c2ccccc2F)n1/N=C/c1ccc(O)c(O)c1O	i	i	nt	31	i
Cc1ccccc1/C=N/Nc1nc2ccccc2[nH]1	i	i	i	i	i
COC(=O)c1ccc(N2C(=O)Nc3ccccc3N2O)cc1	i	i	i	i	i
Cc1cc(C)cc(-n2ncc3c2CCCC3NC(=O)c2cc(C)n(C)n2)c1 (stereo unspecified)	i	i	83.6	i	i
